Source: PubChem BioAssay
Hsp90 Hop PPI = changes Hsp90-Hop TPR2A binding signal, up or down; Potency, µM (series often up to 57 µM); 0.44% of 71,000 active; AlphaScreen TPR2A-His6 binding biotin-Hsp90 C-terminal peptide; active = well fitted curve in either direction with a large enough effect; inconclusive = small, poorly fitted or top-dose-only effect, or another doubt
15-hLO inh = 15-hLO (ALOX15) enzyme inhibition; P16050; purified 15hLO-1, xylenol orange hydroperoxide absorbance; Potency, µM (highest dose often 57.1 µM), hits mostly inhibitors; 1.4% of 74,000 active; AID 887; also: nearly all actives have a fitted effect of over 55% in size
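Hydroperoxide formed from arachidonic acid (50 uM) by purified human 15hLO-1 (40 nM) oxidizes ferrous iron, and the ferric-xylenol orange complex is read at 573 versus 405 nm. Compounds were preincubated 15 min; reaction ran 6 min at room temperature.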
ERK AVP inh = blocks ERK signaling stimulated by vasopressin; HEK293-V1b, vasopressin-stimulated pERK AlphaScreen; Potency, µM (top dose mostly 57.5 µM), usual class: inhibitors; 0.99% of 72,000 active; also: nearly all actives have a fitted effect of over 55% in size
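V1b-HEK293 cells; cpd 30 min 37C; 25 nM vasopressin 5 min; lyse 10 min; AlphaScreen beads 5 hr RT. Normalized to DMSO basal and 25 nM vasopressin; AC50 by Hill fit.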
DNA Pol III inh = DNA polymerase III holoenzyme inhibition; AID 603; 0.25% of 71,000 active; reconstituted DNA polymerase III holoenzyme replication, biochemical; Potency, µM (top dose mostly 57.1 µM)
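Reconstituted *E. coli* holoenzyme (0.35 nM Pol III, 1 nM beta, 154 nM SSB, 2 nM primase) was preincubated with compound for 15 min at RT. Synthesis on 1.4 nM ssM13Gori ran 35 min, then was stopped with PicoGreen/EDTA and read as dsDNA fluorescence.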
TsaE inh = displaces an ADP probe from E. coli YjeE (TsaE). purified YjeE enzyme, qHTS inhibition assay. P0AF67. 0.05% of 71,000 active. Potency, µM
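Fluorescence polarization of a BODIPY Texas Red–ADP probe (2 uM) bound to purified YjeE (10 uM) was read after 15 min room-temperature incubation with compounds. Loss of polarization marks inhibitors; ADP serves as titrated control.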
Tau filament bind = binds recombinant human tau filaments; recombinant tau filaments, thioflavin S fluorescence, 15 h; filaments grown with octadecylsulfate alongside compound; Potency, µM (doses to about 57.1 µM); 2% of 71,000 active; AID 596;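 also: actives lower thioflavin S fluorescence by blocking filaments or displacing dye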
Target sequence (P10636 whole entry, looked up): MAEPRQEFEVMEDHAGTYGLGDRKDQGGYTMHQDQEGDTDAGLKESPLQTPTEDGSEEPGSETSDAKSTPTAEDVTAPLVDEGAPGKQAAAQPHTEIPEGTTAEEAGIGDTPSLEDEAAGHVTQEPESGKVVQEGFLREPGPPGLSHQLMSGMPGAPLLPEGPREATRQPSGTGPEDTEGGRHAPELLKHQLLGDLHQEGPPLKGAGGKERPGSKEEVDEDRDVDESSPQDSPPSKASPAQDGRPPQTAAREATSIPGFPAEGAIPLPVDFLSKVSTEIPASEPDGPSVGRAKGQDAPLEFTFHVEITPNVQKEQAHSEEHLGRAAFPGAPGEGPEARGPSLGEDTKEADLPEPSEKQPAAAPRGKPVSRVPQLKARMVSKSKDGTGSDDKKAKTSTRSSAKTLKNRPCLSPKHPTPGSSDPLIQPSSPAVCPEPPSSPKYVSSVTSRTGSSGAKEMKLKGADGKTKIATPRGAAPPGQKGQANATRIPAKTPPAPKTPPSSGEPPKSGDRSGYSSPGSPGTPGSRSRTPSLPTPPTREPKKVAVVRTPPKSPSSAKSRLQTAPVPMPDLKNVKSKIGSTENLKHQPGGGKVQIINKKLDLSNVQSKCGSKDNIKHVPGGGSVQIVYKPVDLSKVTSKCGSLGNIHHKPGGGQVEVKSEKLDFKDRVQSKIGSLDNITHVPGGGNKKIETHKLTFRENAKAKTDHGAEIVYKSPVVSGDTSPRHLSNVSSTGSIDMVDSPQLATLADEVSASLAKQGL
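ThS-based fibril read: tau 1 uM final, inducer ODS 30 uM final, 37 C for 15 h, ex 450/em 510 nm.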
A number is an active result; n = inactive; u = inconclusive; x = not tested or not shown; ! = not active in a repeat; [ ] = another dose, or the depositor's remark. In the library only some 4.2% were active in any assay of this set; here they are far more common. Unless noted, calls follow the shape of the dose curve; as a rule, active = well fitted curve in the direction sought with a large enough effect; inconclusive = small, poorly fitted or top-dose-only effect, or another doubt; inactive = no such curve, though single readings can be large; an effect the other way counts as inactive or inconclusive.

SMILES	Hsp90 Hop PPI	15-hLO inh	ERK AVP inh	DNA Pol III inh	TsaE inh	Tau filament bind
CCN1C=C(Cc2cccs2)C2=C(C1)C(c1cccs1)C(C#N)=C(N)O2 (stereo not drawn)	n	10µM	n	n	n	4µM
O=C(O)c1nc2ccccc2nc1C(=O)O	n	n	n	n	n	n
Cc1cc(-c2nnc(-c3ccccc3)c(-c3ccccc3)n2)c(C)o1	n	25µM	n	n	n	16µM
COc1ccc(Cn2c(-c3ccco3)nc3oc4cc(OC)ccc4c(=O)c3c2=O)cc1	n	n	n	n	u	10µM
Cc1cc(C)n(-c2nncc(-c3ccccc3)n2)n1	n	n	n	n	n	15.8µM
COc1ccc(-c2nc(-c3ccc(NC(=O)c4ccncc4)cc3)no2)cc1OC	n	n	10µM	n	n	n
CCOc1ccc2[nH]c(C)cc(=O)c2c1	n[2.3 µM]	n	n	n	n	n
CC(=O)N(c1ccc2oc(=O)sc2c1)S(=O)(=O)c1ccccc1	n	16µM	n	n	n	n
COc1ccc(-c2nc(SC)n(S(=O)(=O)c3ccccc3)n2)cc1	n	n	n	n	n	n
Cc1nc2nc(-c3ccco3)nn2c(C)c1Cl	n	n	n	n	n	n
CCOC(=O)c1c(C)nc2sccn12	n	n	u	n	n	n
O=C(Nc1c(F)cc(F)cc1Br)c1cc(-c2ccco2)on1	n	n	n	n	n	n
N#Cc1nc(-c2ccc(F)cc2)oc1NCc1cccc2c1OCO2	n	13µM	7.9µM	n	n	n
CCCCn1c(SCC(=O)OC)nc2c1c(=O)n(C)c(=O)n2C	n	n	16µM	n	n	n
CC(C)=CCC/C(C)=C/CC/C(C)=C/CC/C(C)=C/CC/C(C)=C/CC/C(C)=C/CC/C(C)=C/CC/C(C)=C/CC/C(C)=C/CO	x	n	n	x	x	x
CC(=O)Nc1cccc(NC(=O)Nc2ccc(C(C)=O)cc2)c1	n	n	n	n	n	n
CCCC(=O)N(c1ccc2oc(=O)sc2c1)S(=O)(=O)c1cccs1	n	16µM	n	n	n	n
COc1ccc(N2CSC3=C(C#N)C(c4cccc(OC)c4OC)CC(=O)N3C2)cc1 (stereo not drawn)	n[2.3 µM]	u	n	n	n	u
O=C(C1CCN(S(=O)(=O)c2cccc3cccnc23)CC1)N1CCN(c2ccc(Cl)cc2)CC1	n	u	7.9µM	n	n	n
CCC(C)(C)NC(=O)C(c1ccc(C)o1)N(Cc1cccs1)C(=O)Cn1nnc2ccccc21 (stereo not drawn)	n	n	n	n	n	n
COc1ccc(OCc2nnc3n2N=C(c2ccc(C)cc2)CS3)cc1	n	n	n	n	n	n
Nc1nnc(SCC(=O)N2CCN(c3ccccc3)CC2)s1	n	n	n	n	n	n
Cc1cc(C)n(-c2ncc(-c3ccccc3)nn2)n1	u	n	x	n	n	25.1µM
CC(C)=C1C2CCC1C(C(=O)NCc1ccccc1)C2C(=O)O (stereo not drawn)	n	n	n	n	n	n
CCCOc1ccc(N2C(=O)CC(N(O)c3ccccc3)C2=O)cc1 (stereo not drawn)	n	n	n	n	n	25.1µM
SMILES	Hsp90 Hop PPI	15-hLO inh	ERK AVP inh	DNA Pol III inh	TsaE inh	Tau filament bind
CCOc1cc2c(C#N)c(N3CCOCC3)nc(N)c2c(N)n1	n	n	16µM	n	n	n
c1ccc(Cn2nnnc2CN2CCN(Cc3ccc4c(c3)OCO4)CC2)cc1	n	n	n	n	n	n
N#CC1=C(N)N(c2ccc(Oc3ccccc3)cc2)C(=O)C1	n	u	n	n	n	n
O=C(CSc1nnc2ccccn12)c1ccc(OC(F)F)cc1OC(F)F	n	n	u	n	n	13µM
CCOc1ccc2nc3cc(N=Nc4ccc(N)nc4N)ccc3c(N)c2c1	n[11 µM]	n[11.4 µM]	n[11.5 µM]	3.2µM	n	n[11.4 µM]
CCCc1cc(C(N)=O)c(NC(=O)C2CCCO2)s1 (stereo not drawn)	n	25µM	n	n	n	n
CCOc1ccccc1C(=O)Nc1nccs1	n	7.9µM	u	n	n	n
O=C(Nc1ccc(F)cc1F)c1cc(-c2ccco2)on1	n	n	n	n	n	20µM
CCOc1ccc2[nH]c(=O)c(=O)[nH]c2c1	n	n	n	n	n	10µM
Cc1ccc2c(c1)c1c3n2CCN=C3CCC1	n	n	n	n	n	12.6µM
CC(=O)N1CCN(CC(O)COc2ccc(OCc3ccccc3)cc2)CC1 (stereo not drawn)	n	n	n	n	n	n
Cc1ccc(S(=O)(=O)N2CCC(C(=O)N[C@@H](C)C(=O)Nc3ccc4c(c3)OCO4)CC2)cc1	n	n	n	n	n	10µM
CC(N=Cc1cccc(O)c1O)c1ccccc1 (stereo not drawn)	n	12.6µM	n	n	n	12.6µM
Cc1cc(-c2csc(NC(=O)c3cc4ccccc4o3)n2)c(C)n1C	n	u	n	n	n	10µM
O=C(CSc1nnc(-c2cccs2)n1CC1CCCO1)c1cc2ccccc2o1 (stereo not drawn)	n	n	n	n	n	16µM
O=Nc1c(-c2c(O)[nH]c3ccccc23)[nH]c2ccccc12	13µM!	u	10µM	n	n	0.4µM
O=C(C1CCN(S(=O)(=O)c2ccc3ccccc3c2)CC1)N1CCN(c2ncccn2)CC1	n	n	25µM	n	n	n
O=C(C1CCCN(S(=O)(=O)c2ccccc2)C1)N1CCN(c2ncccn2)CC1 (stereo not drawn)	n	n	n	n	n	n
COCC(C)OC(=O)C(C#N)c1nc2ccccc2nc1N1CCN(Cc2ccccc2)CC1 (stereo not drawn)	n	n	n	n	n	3.16µM
Cc1nc2nc(-c3ccccc3)cn2nc1C	n	n	n	n	n	n
COc1ccc2oc(=O)c(C(=O)N3CCN(c4ccccc4C)CC3)cc2c1	n	n	n	n	n	16µM
O=C(O)CCNS(=O)(=O)c1ccc2c(c1)Cc1ccccc1-2	n	n	n	n	n	n
CCOc1ccc(C(=O)NCC(=O)OC(C)C(=O)NCc2ccco2)cc1OCC (stereo not drawn)	n	n	n	n	n	n
CCOC(=O)c1c(C)nc2c3ccccc3ccn12	n	16µM	u	n	n	n
